Reference: PubChem BioAssay
Values joined by “and” are separate entries in the source; they are usually repeats but may differ in a detail not shown here. Identical values can stand only once. For part of these data: Measured potencies and affinities stand elsewhere. Active and inactive are the calls of the source. Unless noted, how the calls were made is not given here.

Experiments:
[1] = P. berghei load reduction in hepatocytes – cell-based, HepG2, luciferase luminescence, HepG2 viability, primary screen (AID 624349; in the data active means parasite load remaining mostly below about 12%, no sharp cut-off; inactive means mostly above about 10%;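 further: 100% = mean of DMSO negative control wells on the same plate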); conditions: P. berghei liver stage in HepG2, luciferase luminescence, concentration not given here; parasite load remaining: stronger effect = lower value; viability: measured here: HepG2 viability without parasites
[2] = viability loss with induced miR-34 in A549 – imaging, A549 dox-inducible miR-34, nuclei and caspase counts, primary screen (AID 1347080;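 active means compounds whose cell count with miR-34 switched on is under 0.7 times the count with it off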); conditions: A549 miR-34 inducible, Hoechst nuclei count, 48 h
[3] = chitosan synthesis blockers in C. neoformans – flow cytometry, Cibacron Brilliant Red staining (AID 1347148); conditions: Cryptococcus neoformans chitosan, stronger effect = lower value; at 10 µM unless noted;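 further: compound exposure lasted three days at 37 degrees C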
[4] = compounds altering HSF1 focus formation in cells – imaging, Selleck Cancer Library (AID 1347162; in the data active means plate-normalised HSF1 focus index below about 0.46); conditions: human cells, HSF1 nuclear foci imaging, at 10 µM; SSMD: measured here: HSF1 foci SSMD mean; cell count: measured here: cell number; plate-normalised HSF1 focus index: stronger effect = lower value
[5] = blockers of polyQ-driven CASP3 activation – cell-based (AID 1583); conditions: polyglutamine-induced caspase-3 activation, cell assay; stronger effect = higher value;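 tested at 10 µM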
[6] = yeast 75Q aggregation reduction – 75Q-TubU reporter (AID 1593); conditions: Yeast 75Q polyglutamine aggregation reporter
[7] = restoration of touch response, mutant HTT neurons – whole organism, C. elegans mechanosensory neurons, N-terminal huntingtin (AID 1599); conditions: C. elegans polyQ-huntingtin mechanosensory neurons, stronger effect = higher value
[8] = blockers of cytochrome c efflux from mitochondria – biochemical, purified mitochondria (AID 1603); conditions: stronger effect = lower value;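 further: mouse liver mitochondria challenged with calcium chloride; signal normalized to the plate average as 100%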
[9] = polyglutamine aggregate formation blockers (AID 1604); conditions: polyglutamine-induced protein aggregation inhibition assay; stronger effect = higher value; tested at 2.5 µM
[10] = glutamate transport activators, MN-1 cells, MN-1 cell line (AID 1612); conditions: MN-1 motor neuron cells, stronger effect = higher value;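 further: tested at 1 µM final; 0% = mean of DMSO vehicle wells on each plate; positive means more glutamate uptake than control and negative means less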
[11] = 75Q-TubH aggregate inhibition, S. cerevisiae, yeast (AID 1616); conditions: S. cerevisiae 75Q-TubH polyglutamine aggregation suppression; stronger effect = higher value
[12] = stronger effect = lower value, cell number ratio, induced over uninduced
[13] = measured here: relative caspase fold change +Dox/-Dox
[14] = measured here: total cells with miR-34 induction, stronger effect = lower value
[15] = measured here: total cells without miR-34 induction

In the case of `Oc1cc(O)c2c(c1)OC(c1ccc(O)c(O)c1)C(O)C2` (stereo not given), the parasite load remaining [1] is reported as 64.2% (inactive), the viability [1] is reported as 97% and the fold change [2, 12] is reported as 0.908 (inactive). The fold change [2, 13] was 1.18, the cell count [2, 14] was 9500 and the cell count [2, 15] was 10500.

With `CCCCCCCCCCCCCCCCOC[C@@H](COP(=O)([O-])OCC[N+](C)(C)C)OC` the fold fluorescence [3] was 4.86 (inactive).

For `CC/C=C\C/C=C\C/C=C\C/C=C\C/C=C\CCCC(=O)OCC`, the parasite load remaining [1] was 31% (inactive), the viability [1] was 94% and the fold change [2, 12] was 1.01 (inactive). It also gave a fold change [2, 13] of 1.98, a cell count [2, 14] of 11500 and a cell count [2, 15] of 11400.

With `O=C(NC[C@H]1CCCCN1)c1cc(OCC(F)(F)F)ccc1OCC(F)(F)F` the fold fluorescence [3] was 6.98 [at 120.7 µM] (inactive).

For `COC(=O)C1=C(C)NC(C)=C(C(=O)OCCSc2ccccc2)[C@H]1C`, the fold fluorescence [3] was 8.74 [at 138.3 µM] (inactive).

In the case of `CC(C)=CCC/C(C)=C/CC1=C(C)C(=O)c2ccccc2C1=O`, the parasite load remaining [1] is reported as 76.4% (inactive), the viability [1] is reported as 75.8% and the fold change [2, 12] is reported as 0.983 (inactive). The fold change [2, 13] was 0.847, the cell count [2, 14] was 6780 and the cell count [2, 15] was 6900.

For `COc1ccc(CC(N)C(=O)N[C@@H]2[C@H](O)[C@@H](n3cnc4c(N(C)C)ncnc43)O[C@H]2CO)cc1` (stereo not given in full), the fold fluorescence [3] was 4.82 [at 106 µM] (inactive).

For `C[C@H]1CNCCN1S(=O)(=O)c1cccc2cnccc12`, the fold fluorescence [3] was 3.94 [at 171.6 µM] (inactive).

For `COc1cc2c3cc1Oc1c(OC)c(OC)cc4c1[C@H](Cc1ccc(OC(=O)c5ccc([N+](=O)[O-])cc5)c(c1)Oc1ccc(cc1)C[C@H]3N(C)CC2)N(C)CC4`, the fold fluorescence [3] was 5.83 [at 66 µM] (inactive).

In the case of `COc1cc2c(cc1OC)-c1[nH]nc(Nc3cccc(F)c3)c1C2`, the parasite load remaining [1] is reported as 37% (inactive), the viability [1] is reported as 81.5% and the fold change [2, 12] is reported as 1.05 (inactive). The fold change [2, 13] was 1.72, the cell count [2, 14] was 1160 and the cell count [2, 15] was 1100.

For `CCC1OC(=O)[C@H](C)C(=O)[C@H](C)[C@@H](OC2O[C@H](C)C[C@H](N(C)C)[C@H]2O)[C@](C)(OC)C[C@@H](C)C(=O)[C@H](C)[C@H]2N(CCCCn3cnc(-c4cccnc4)c3)C(=O)OC12C` (stereo not given in full), the parasite load remaining [1] was 141% (inactive) and 312% (inactive), the viability [1] was 91.8% and 96.9% and the fold change [2, 12] was 0.904 (inactive). It also gave a fold change [2, 13] of 2.11, a cell count [2, 14] of 11200 and a cell count [2, 15] of 12400.

In the case of `CC(C)(CO)C(O)C(=O)NCCC(=O)O` (stereo not given), the parasite load remaining [1] is reported as 190% (inactive), the viability [1] is reported as 105% and the fold change [2, 12] is reported as 0.839 (inactive). The fold change [2, 13] was 0.783, the cell count [2, 14] was 8190 and the cell count [2, 15] was 9770.

For `C[C@H]1[C@H](C)CC[C@]2(C(=O)O[C@@H]3O[C@H](COC4O[C@H](CO)[C@@H](OC5O[C@@H](C)[C@H](O)[C@@H](O)[C@H]5O)[C@H](O)[C@H]4O)[C@@H](O)[C@H](O)[C@H]3O)CC[C@]3(C)C(=CC[C@@H]4[C@@]5(C)C[C@@H](O)[C@H](O)[C@@](C)(CO)C5CC[C@]43C)[C@H]12` (stereo not given in full), the parasite load remaining [1] was 109% (inactive), the viability [1] was 74.2% and the fold change [2, 12] was 0.957 (inactive). It also gave a fold change [2, 13] of 0.577, a cell count [2, 14] of 8940 and a cell count [2, 15] of 9340.

With `CN=C(NC#N)Nc1ccc(C2=NNC(=O)C[C@@H]2C)cc1` the fold fluorescence [3] was 7.2 [at 175.9 µM] (inactive).

In the case of `C=C1O[C@](CO)(n2cnc3c(N)ncnc32)[C@@H](O)[C@H]1O`, the fold fluorescence [3] is reported as 10.1 [at 179 µM] (inactive).

In the case of `CCCCC[C@@H](O)/C=C/[C@H]1[C@H](CCCCCCC(=O)O)[C@H](O)C[C@@H]1O`, the fold fluorescence [3] is reported as 3.58 (inactive).

In the case of `COC(=O)C1=C(C)NC(C)=C(C(=O)OCCN(C)Cc2ccccc2)[C@H]1c1cccc([N+](=O)[O-])c1`, the fold fluorescence [3] is reported as 4.49 [at 104.3 µM] (inactive).

In the case of `CCCCCCCCCCCCCCCCOC[C@@H](COP(=O)([O-])OCC[N+](C)(C)C)OC(=O)NC`, the fold fluorescence [3] is reported as 5.1 (inactive).

In the case of `CC(C)COC[C@H](CN(Cc1ccccc1)c1ccccc1)N1CCCC1`, the fold fluorescence [3] is reported as 8.48 [at 136.4 µM] (inactive).

With `CCCCC[C@@H](O)/C=C/[C@H]1[C@@H]2C/C(=C/CCCC(=O)O)O[C@@H]2C[C@@H]1O` the fold fluorescence [3] was 4.1 (inactive).

For `CCCCCCCCCCCCCCCCCCOP(=O)(O)OC1CC[N+](C)(C)CC1`, the SSMD [4] was -3.23, the cell count [4] was 7160 and the plate-normalised HSF1 focus index [4] was 0.793 (inactive).

With `CCCCCCCCCCCCCCCC(=O)OC[C@@H](COP(=O)(O)O)OC(=O)CCCCCCCCCCCCCCC` the fold fluorescence [3] was 3.86 (inactive).

In the case of `CC[C@H](C)[C@H](N)C(=O)N[C@@H](CC(N)=O)C(=O)N[C@@H](CC(C)C)C(=O)N[C@@H](CCCCN)C(=O)N[C@@H](C)C(=O)N[C@@H](CC(C)C)C(=O)N[C@@H](C)C(=O)N[C@@H](C)C(=O)N[C@@H](CC(C)C)C(=O)N[C@@H](C)C(=O)N[C@@H](CCCCN)C(=O)N[C@@H](CCCCN)C(=O)N[C@H](C(=O)N[C@@H](CC(C)C)C(N)=O)[C@@H](C)CC`, the fold fluorescence [3] is reported as 3.8 [at 33.8 µM] (inactive).

With `CC1(COc2ccc(C[C@@H]3SC(=O)NC3=O)cc2)CCCCC1` the fold fluorescence [3] was 5.39 (inactive).

With `COC(C)(C)CCC[C@H](C)C/C=C/C(C)=C/C(=O)O` the fold fluorescence [3] was 5.1 (inactive).

For `C=CCNC1=C2C[C@H](C)C[C@@H](OC)[C@@H](O)[C@H](C)/C=C(\C)[C@@H](OC(N)=O)[C@H](OC)/C=C\C=C(/C)C(=O)NC(=CC1=O)C2=O`, the fold fluorescence [3] was 7.27 [at 85.4 µM] (inactive).

With `CC[C@H]1/C=C(\C)C[C@@H](C)C[C@@H](OC)[C@@H]2O[C@](O)(C(=O)C(=O)N3CCCC[C@@H]3C(=O)O[C@@H](/C(C)=C/[C@H]3CC[C@H](O)[C@@H](OC)C3)[C@@H](C)[C@H](O)CC1=O)[C@@H](C)C[C@H]2OC` the fold fluorescence [3] was 13.8 [at 63.1 µM] (inactive).

With `CC1=NN(c2ccc(C(=O)O)cc2)C(=O)/C1=C\c1ccc(-c2cc(C)c(C)cc2[N+](=O)[O-])o1` the SSMD [4] was 1.04, the cell count [4] was 6690 and the plate-normalised HSF1 focus index [4] was 1.07 (inactive).

For `COCCN1C2=C(C(=O)c3ccccc3C2=O)N(Cc2cnccn2)C1C` (stereo not given), the SSMD [4] was 2.27, the cell count [4] was 6910 and the plate-normalised HSF1 focus index [4] was 1.13 (inactive).

With `C[C@H](N)C1CCC(C(=O)Nc2ccncc2)CC1` (stereo not given in full) the fold fluorescence [3] was 2.94 [at 202.1 µM] (inactive).

In the case of `CCCCC[C@@H](O)/C=C/[C@H]1[C@H](C/C=C\CCCC(=O)O)[C@@H]2CO[C@H]1C2`, the fold fluorescence [3] is reported as 4.13 (inactive).

In the case of `CC[C@@H](CO)Nc1nc(NCc2ccccc2)c2ncn(C(C)C)c2n1`, the parasite load remaining [1] is reported as 32.6% (inactive), the viability [1] is reported as 67.3% and the fold fluorescence [3] is reported as 9.95 [at 141.1 µM] (inactive).

With `C=C1C(=O)O[C@@H]2C3OC3(C)CC/C=C(\C)CC[C@@H]12` (stereo not given in full) the inhibition [5] was 14.3%, the score [6] was 0.94 and the rescue above control [7] was 8.2. It also gave a cytochrome c release ratio [8] of 0.54, an inhibition of aggregation [9] of 93.6% and a glutamate uptake change [10] of -11%. For the same molecule, the aggregation suppression score [11] was 0.572 and the fold fluorescence [3] was 11.6 [at 201.4 µM] (inactive).

With `O[C@H]1C=C2CCN3Cc4cc5c(cc4C(C23)[C@@H]1O)OCO5` (stereo not given in full) the fold fluorescence [3] was 10.6 [at 174 µM] (inactive).

With `CO[C@H]1C[C@@H]2CC[C@@H](C)[C@@](O)(O2)C(=O)C(=O)N2CCCC[C@H]2C(=O)O[C@H]([C@@H](C)C[C@@H]2CC[C@@H](OCCO)[C@H](OC)C2)CC(=O)[C@H](C)/C=C(\C)[C@@H](O)[C@@H](OC)C(=O)[C@H](C)C[C@H](C)/C=C/C=C/C=C/1C` the SSMD [4] was 2.84, the cell count [4] was 6750 and the plate-normalised HSF1 focus index [4] was 1.15 (inactive).

With `COc1cc(C(=O)NC(=S)Nc2cccc(NC(=O)c3ccccc3)c2)cc(OC)c1OC` the SSMD [4] was 4.07, the cell count [4] was 6830 and the plate-normalised HSF1 focus index [4] was 1.24 (inactive).
